Measured values reported in the supplement of paper PMC10849652.
The full data set covers some 8,800 targets. This sample favours those with a hit. About 0.5% of all pairs of compound and target were hits. Unmarked numbers belong to inactive results.

Columns and labels:
Test in all cases: log2 fold change, soluble protein after heating vs DMSO (PISA); higher = thermal stabilisation; K562 lysate, 10 uM; active = over 0.2 and 3.5 SD of the protein, either way, in both replicates (recomputed)
[1] = compound: NCC(=O)Nc1ccc(-n2nc(C(F)(F)F)cc2-c2ccc3c(ccc4ccccc43)c2)cc1
Method in brief: (§1)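 Log-two fold change in thermal stability relative to solvent controls is reported from duplicates. For each sample, crude K562 extract from dounce-homogenised pellets in PBS pH 7.4 with 1 mM MgCl2, at 1 mg/mL protein, was treated with 10 μM compound for 30 min. Aliquots heated for 3 min across 48°C-58°C were pooled, brought to 0.5% NP-40 at 4°C and cleared at 21,000xg for 90 min. The supernatant was quantified by TMTpro 16plex LC-MS/MS with channel sums equalised.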

vorinostat = compound: O=C(CCCCCCC(=O)Nc1ccccc1)NO [vorinostat]
Method in brief: as §1

silmitasertib = compound: O=C(O)c1ccc2c(c1)nc(Nc1cccc(Cl)c1)c1ccncc12 [silmitasertib]
Method in brief: as §1

[2] = compound: O=C1NC(=O)C(c2cnc3ccccn23)=C1c1cn2c3c(cc(F)cc13)CN(C(=O)N1CCCCC1)CC2
Method in brief: as §1

entospletinib = compound: c1cn2cc(-c3ccc4cn[nH]c4c3)nc(Nc3ccc(N4CCOCC4)cc3)c2n1 [entospletinib]
Method in brief: as §1

Sequence of UniProt Q9BVS4 (Q9BVS4 whole entry, looked up): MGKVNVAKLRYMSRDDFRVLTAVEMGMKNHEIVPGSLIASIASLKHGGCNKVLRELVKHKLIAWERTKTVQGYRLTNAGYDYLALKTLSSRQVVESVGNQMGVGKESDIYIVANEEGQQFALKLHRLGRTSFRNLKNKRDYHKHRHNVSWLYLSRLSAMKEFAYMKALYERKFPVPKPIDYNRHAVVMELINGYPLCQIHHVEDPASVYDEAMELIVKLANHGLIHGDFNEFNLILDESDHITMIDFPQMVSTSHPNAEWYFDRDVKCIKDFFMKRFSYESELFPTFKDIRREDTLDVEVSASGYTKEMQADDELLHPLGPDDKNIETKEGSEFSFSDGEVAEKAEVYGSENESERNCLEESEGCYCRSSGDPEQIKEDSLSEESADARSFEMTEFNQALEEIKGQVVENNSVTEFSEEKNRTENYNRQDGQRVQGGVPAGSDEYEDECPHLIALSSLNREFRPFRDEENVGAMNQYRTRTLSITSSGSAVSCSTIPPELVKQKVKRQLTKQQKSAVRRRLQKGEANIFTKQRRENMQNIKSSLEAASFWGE
Sequence of UniProt O75582 (O75582 whole entry, looked up): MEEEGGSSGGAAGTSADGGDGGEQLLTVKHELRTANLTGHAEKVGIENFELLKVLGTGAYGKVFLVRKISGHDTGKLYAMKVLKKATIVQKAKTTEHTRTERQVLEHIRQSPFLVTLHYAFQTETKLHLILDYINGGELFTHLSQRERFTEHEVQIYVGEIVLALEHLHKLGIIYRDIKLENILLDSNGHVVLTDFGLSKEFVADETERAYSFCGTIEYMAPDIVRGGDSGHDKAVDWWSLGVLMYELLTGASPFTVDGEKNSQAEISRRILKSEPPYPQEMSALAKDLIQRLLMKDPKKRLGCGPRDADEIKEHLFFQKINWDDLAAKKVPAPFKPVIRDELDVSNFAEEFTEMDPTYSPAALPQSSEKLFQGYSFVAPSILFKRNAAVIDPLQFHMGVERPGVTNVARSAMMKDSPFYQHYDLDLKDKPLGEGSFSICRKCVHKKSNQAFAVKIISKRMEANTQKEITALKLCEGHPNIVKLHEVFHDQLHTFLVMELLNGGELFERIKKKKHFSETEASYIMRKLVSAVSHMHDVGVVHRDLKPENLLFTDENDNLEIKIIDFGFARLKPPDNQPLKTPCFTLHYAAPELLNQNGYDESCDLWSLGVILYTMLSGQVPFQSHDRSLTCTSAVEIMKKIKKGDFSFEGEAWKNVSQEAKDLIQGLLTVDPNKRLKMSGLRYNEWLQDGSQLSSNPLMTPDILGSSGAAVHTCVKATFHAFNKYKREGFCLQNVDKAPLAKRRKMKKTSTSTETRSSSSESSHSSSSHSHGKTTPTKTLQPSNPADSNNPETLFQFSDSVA
Sequence of UniProt Q9Y6B6 (Q9Y6B6 whole entry, looked up): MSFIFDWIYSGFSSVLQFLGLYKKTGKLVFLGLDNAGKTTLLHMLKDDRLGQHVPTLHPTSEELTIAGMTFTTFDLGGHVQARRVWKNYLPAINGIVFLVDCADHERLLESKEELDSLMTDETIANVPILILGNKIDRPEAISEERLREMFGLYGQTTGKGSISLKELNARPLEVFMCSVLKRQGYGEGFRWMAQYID
Sequence of UniProt O15027 (O15027 whole entry, looked up): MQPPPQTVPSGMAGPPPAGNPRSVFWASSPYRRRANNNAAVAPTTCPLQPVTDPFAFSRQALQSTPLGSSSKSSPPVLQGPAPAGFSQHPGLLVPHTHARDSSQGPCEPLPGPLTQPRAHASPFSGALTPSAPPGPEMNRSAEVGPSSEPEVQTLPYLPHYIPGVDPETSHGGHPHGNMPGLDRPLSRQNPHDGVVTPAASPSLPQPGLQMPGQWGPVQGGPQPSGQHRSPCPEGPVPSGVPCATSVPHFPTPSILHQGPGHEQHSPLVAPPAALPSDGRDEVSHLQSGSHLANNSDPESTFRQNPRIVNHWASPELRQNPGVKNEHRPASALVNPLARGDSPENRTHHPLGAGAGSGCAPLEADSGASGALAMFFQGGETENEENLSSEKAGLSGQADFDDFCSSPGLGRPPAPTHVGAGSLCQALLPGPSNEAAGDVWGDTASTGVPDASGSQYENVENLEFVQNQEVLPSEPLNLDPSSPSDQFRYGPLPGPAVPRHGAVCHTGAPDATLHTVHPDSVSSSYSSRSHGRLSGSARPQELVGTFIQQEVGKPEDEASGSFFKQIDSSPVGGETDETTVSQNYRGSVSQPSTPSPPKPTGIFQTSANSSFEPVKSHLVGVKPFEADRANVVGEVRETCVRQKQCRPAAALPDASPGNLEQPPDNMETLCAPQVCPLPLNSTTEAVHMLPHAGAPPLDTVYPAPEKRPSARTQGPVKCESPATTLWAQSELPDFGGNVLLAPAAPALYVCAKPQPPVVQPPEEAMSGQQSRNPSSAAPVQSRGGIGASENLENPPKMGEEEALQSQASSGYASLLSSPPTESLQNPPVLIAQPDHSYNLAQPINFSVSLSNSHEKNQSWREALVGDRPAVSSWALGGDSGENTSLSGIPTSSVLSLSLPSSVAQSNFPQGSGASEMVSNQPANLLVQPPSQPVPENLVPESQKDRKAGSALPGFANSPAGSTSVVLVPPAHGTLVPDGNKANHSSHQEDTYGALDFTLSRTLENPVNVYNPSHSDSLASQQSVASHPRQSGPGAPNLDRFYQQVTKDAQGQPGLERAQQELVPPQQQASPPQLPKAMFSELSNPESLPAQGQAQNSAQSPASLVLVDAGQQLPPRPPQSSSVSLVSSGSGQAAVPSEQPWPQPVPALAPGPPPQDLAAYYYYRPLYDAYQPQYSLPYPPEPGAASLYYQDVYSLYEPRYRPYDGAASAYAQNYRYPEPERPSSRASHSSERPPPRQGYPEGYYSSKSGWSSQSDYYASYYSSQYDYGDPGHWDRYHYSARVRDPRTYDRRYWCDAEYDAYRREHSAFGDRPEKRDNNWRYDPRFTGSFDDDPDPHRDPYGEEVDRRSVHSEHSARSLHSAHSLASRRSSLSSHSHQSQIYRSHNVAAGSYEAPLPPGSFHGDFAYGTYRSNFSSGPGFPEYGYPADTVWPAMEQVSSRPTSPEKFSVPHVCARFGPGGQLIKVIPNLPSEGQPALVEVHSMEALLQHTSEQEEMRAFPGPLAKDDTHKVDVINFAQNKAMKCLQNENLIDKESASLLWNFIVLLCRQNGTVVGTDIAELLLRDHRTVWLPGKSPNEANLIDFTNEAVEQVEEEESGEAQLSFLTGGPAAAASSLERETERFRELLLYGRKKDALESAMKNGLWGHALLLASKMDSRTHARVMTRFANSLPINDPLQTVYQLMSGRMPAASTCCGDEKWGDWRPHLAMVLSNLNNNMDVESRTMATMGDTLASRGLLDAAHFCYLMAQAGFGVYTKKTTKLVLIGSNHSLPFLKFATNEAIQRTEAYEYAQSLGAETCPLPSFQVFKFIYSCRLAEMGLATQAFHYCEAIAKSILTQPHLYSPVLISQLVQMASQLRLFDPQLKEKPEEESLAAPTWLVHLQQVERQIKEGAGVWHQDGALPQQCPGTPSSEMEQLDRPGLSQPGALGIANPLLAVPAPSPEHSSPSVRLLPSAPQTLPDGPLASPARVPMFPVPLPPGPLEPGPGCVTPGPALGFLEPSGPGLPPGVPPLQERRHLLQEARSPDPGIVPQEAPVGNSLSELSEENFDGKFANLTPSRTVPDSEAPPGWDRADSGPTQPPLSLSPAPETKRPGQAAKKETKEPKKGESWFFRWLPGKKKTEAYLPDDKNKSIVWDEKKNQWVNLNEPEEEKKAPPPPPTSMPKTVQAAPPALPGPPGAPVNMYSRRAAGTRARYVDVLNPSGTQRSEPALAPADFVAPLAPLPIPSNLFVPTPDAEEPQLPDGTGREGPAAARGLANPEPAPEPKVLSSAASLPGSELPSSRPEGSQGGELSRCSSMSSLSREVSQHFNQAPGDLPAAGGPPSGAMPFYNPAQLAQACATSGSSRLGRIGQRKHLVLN
Sequence of UniProt Q9H974 (Q9H974 whole entry, looked up): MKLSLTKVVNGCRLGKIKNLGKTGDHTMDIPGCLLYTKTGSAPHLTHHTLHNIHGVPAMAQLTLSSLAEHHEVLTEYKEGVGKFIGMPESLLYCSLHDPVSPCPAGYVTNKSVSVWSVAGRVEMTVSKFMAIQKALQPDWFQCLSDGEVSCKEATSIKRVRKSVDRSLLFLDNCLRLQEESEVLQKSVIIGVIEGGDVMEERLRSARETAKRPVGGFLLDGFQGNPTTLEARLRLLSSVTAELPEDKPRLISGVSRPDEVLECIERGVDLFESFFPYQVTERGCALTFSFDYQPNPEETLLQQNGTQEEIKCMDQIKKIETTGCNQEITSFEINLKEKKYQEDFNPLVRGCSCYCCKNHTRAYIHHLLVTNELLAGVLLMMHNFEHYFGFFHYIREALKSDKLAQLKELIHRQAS
Sequence of UniProt Q13546 (Q13546 whole entry, looked up): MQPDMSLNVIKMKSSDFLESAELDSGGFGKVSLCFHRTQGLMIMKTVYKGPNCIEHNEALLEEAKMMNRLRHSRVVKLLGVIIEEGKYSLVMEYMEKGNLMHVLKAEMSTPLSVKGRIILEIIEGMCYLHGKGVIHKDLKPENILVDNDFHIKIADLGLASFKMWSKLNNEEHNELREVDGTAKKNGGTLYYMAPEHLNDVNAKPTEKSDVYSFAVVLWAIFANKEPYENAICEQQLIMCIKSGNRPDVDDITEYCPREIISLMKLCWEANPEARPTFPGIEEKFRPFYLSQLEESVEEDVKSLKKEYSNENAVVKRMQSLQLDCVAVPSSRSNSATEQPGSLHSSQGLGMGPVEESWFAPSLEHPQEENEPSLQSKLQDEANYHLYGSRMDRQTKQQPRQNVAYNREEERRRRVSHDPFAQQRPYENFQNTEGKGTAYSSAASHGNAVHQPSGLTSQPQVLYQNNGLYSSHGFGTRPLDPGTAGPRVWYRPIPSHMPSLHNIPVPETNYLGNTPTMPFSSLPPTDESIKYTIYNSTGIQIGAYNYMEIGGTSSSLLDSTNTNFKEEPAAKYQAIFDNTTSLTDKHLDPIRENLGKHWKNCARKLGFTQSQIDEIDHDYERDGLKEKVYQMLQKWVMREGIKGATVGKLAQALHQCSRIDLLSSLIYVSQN

Row | Target | log2 fold change [1] | log2 fold change (vorinostat) | log2 fold change (silmitasertib) | log2 fold change [2] | log2 fold change (entospletinib)
1 | SEC24D isoform 2 (UniProt O94855) | -0.017 | -0.251 (active) | 0.037 | -0.013 | -0.003
2 | RPL36AL (UniProt Q969Q0) | -0.056 | 0.124 | 0.011 | 0.131 | -0.001
3 | RIOK2 (UniProt Q9BVS4) | -0.022 | -0.098 | 0.096 | 0.008 | 0.315
4 | RBSN (UniProt Q9H1K0) | 0.039 | 0.035 | -0.032 | -0.026 | -0.088
5 | RARS (UniProt P54136) | -0.004 | -0.309 (active) | 0.056 | -0.009 | 0.024
6 | RPS18 (UniProt P62269) | 0.033 | 0.081 | 0.019 | 0.007 | -0.02
7 | RBMX (UniProt P38159) | -0.043 | 0.065 | 0.048 | -0.022 | 0.008
8 | SEC16A isoform 5 (UniProt O15027) | 0.053 | -0.281 (active) | 0.008 | -0.029 | -0.015
9 | RAB3IL1 (UniProt Q8TBN0) | -0.006 | -0.268 (active) | 0.025 | 0.07 | 0.015
10 | SAR1B (UniProt Q9Y6B6) | -0.083 | 0.155 | -0.103 | -0.044 | -0.053
11 | RIPK1 (UniProt Q13546) | -0.021 | -0.292 (active) | -0.037 | -0.013 | 0.011
12 | RAPGEF2, A0A2R8YGD3 | -0.041 | 0.2 | -0.007 | 0.015 | -0.046
13 | SEC62 (UniProt Q99442) | 0.036 | 0.133 | 0.015 | 0.007 | -0.019
14 | SCO2 (UniProt O43819) | -0.024 | 0.063 | -0.079 | 0.017 | 0.053
15 | RETREG2 (UniProt Q8NC44) | -0.058 | 0.023 | 0.015 | -0.007 | -0.004
16 | RABEPK (UniProt Q7Z6M1) | 0.008 | -0.441 (active) | 0.032 | 0.014 | 0.009
17 | QTRT2 isoform 4 (UniProt Q9H974) | 0.004 | 0.079 | -0.011 | -0.007 | 0.022
18 | RNF213, A0A0A0MTC1 | 0.022 | -0.381 (active) | 0.032 | 0.007 | 0.052
19 | RNF181 (UniProt Q9P0P0) | -0.014 | 0.101 | -0.019 | -0.023 | -0.24 (active)
20 | RIOK1 (UniProt Q9BRS2) | 0.016 | -0.035 | 0.358 (active) | -0.02 | 0.029
21 | RANBP2 (UniProt P49792) | -0.01 | -0.343 (active) | -0.004 | 0.001 | -0.006
22 | RAE1 (UniProt P78406) | 0.007 | -0.126 | -0.022 | -0.062 | -0.024
23 | RPS26P11 (UniProt Q5JNZ5) | -0.026 | 0.114 | 0.049 | -0.113 | -0.035
24 | RAC2 (UniProt P15153) | -0.073 | -0.25 (active) | 0.024 | 0.102 | 0.024
25 | RPS6KA5 (UniProt O75582) | -0.025 | -0.189 | 0.034 | -0.303 | -0.007
26 | RIC1 (UniProt Q4ADV7) | -0.053 | -0.193 | 0.057 | -0.06 | 0.045
